Measured values: publication PMC7862700, “An all-to-all approach to the identification of sequence-specific readers for epigenetic DNA modifications on cytosine”

Experiments:
Test in all cases: DAPPL (digital affinity profiling via proximity ligation, sequencing); 10 mM Tris-HCl pH 7.5, 50 mM NaCl, 1 mM DTT, 4% glycerol, room temperature, 30 min; GST-TFs on glutathione beads, 16-mer random dsDNA library, 0.1% formaldehyde crosslink after washing; high values mean tight binding
[1] = biological target: T1, FEV (Homo sapiens, UniProt Q99581 1-238); conditions: protein: recombinant; tags: N-terminal GST; dsDNA, one strand shown
T1 sequence: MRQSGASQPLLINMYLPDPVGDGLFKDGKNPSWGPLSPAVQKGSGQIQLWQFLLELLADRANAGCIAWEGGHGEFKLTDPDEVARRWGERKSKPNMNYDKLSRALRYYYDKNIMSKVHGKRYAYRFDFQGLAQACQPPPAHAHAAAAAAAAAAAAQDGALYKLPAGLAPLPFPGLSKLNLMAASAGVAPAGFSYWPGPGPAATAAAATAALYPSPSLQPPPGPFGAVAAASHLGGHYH
How it was run: (§1)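 The binding signal reported is, for every hexamer, its read frequency for a factor over its read frequency for the tag-only sample. Reads came from pools of yeast-expressed, GST-fused human transcription factors on glutathione beads, barcoded with DNA and mixed with that sample, which were incubated with 200 nmole of a random double-stranded 16-mer DNA library in Tris/NaCl/DTT/glycerol buffer at room temperature for 30 min. After washing, the pools were crosslinked with 0.1% formaldehyde, proximity-ligated with BsaI/T4 ligase for 1 h at 37 °C, PCR-amplified and sequenced on an Illumina NextSeq500.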

[2] = biological target: ETV5 (Homo sapiens, UniProt P41161 1-510); conditions: protein: recombinant; tags: N-terminal GST; dsDNA, one strand shown
How it was run: as §1

[3] = biological target: HSF1 (Homo sapiens, UniProt Q00613 1-529); conditions: protein: recombinant; tags: N-terminal GST; chain copies: 3; dsDNA, one strand shown
How it was run: as §1

[4] = biological target: T2, SPIC (Homo sapiens, UniProt Q8N5J4 1-248); conditions: protein: recombinant; tags: N-terminal GST; dsDNA, one strand shown
T2 sequence: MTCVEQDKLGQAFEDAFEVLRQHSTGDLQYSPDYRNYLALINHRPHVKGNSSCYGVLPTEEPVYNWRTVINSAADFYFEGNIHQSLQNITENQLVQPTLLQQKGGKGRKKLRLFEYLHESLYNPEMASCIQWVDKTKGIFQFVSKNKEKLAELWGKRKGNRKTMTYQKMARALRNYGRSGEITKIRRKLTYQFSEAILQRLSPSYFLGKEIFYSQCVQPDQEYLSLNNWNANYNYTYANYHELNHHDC
How it was run: as §1

[5] = biological target: ELF4 (Homo sapiens, UniProt Q99607 1-663); conditions: protein: recombinant; tags: N-terminal GST; dsDNA, one strand shown
How it was run: as §1

[6] = biological target: T3, ETV2 (Homo sapiens, UniProt O00321 1-342); conditions: protein: recombinant; tags: N-terminal GST; dsDNA, one strand shown
T3 sequence: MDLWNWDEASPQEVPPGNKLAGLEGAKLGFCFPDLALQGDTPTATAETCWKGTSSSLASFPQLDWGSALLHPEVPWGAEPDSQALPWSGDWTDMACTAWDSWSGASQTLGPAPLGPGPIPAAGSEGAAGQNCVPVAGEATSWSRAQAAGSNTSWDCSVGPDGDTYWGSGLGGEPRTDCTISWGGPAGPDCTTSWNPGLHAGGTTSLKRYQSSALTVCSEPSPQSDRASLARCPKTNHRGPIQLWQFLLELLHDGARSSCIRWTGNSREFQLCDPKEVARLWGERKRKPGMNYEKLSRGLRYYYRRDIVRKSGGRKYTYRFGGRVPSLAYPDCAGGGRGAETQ
How it was run: as §1

[7] = biological target: T4, ELF3 (Homo sapiens, UniProt P78545 1-371); conditions: protein: recombinant; tags: N-terminal GST; dsDNA, one strand shown
T4 sequence: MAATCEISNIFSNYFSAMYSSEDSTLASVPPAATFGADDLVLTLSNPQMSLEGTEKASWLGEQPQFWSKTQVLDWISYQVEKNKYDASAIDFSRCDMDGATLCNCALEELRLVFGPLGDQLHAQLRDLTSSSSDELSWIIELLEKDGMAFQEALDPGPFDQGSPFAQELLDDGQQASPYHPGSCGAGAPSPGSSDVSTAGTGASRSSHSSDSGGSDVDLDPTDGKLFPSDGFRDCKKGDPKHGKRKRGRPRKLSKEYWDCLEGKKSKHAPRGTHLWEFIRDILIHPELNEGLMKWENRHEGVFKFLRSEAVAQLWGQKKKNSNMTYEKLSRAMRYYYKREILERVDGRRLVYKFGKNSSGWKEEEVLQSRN
How it was run: as §1

[8] = biological target: CRX (Homo sapiens, UniProt O43186 1-299); conditions: protein: recombinant; tags: N-terminal GST; dsDNA, one strand shown
How it was run: as §1

[9] = biological target: ETV1 (Homo sapiens, UniProt P50549 1-477); conditions: protein: recombinant; tags: N-terminal GST; dsDNA, one strand shown
How it was run: as §1

[10] = biological target: T5, ERF (Homo sapiens, UniProt P50548 1-548); conditions: protein: recombinant; tags: N-terminal GST; dsDNA, one strand shown
T5 sequence: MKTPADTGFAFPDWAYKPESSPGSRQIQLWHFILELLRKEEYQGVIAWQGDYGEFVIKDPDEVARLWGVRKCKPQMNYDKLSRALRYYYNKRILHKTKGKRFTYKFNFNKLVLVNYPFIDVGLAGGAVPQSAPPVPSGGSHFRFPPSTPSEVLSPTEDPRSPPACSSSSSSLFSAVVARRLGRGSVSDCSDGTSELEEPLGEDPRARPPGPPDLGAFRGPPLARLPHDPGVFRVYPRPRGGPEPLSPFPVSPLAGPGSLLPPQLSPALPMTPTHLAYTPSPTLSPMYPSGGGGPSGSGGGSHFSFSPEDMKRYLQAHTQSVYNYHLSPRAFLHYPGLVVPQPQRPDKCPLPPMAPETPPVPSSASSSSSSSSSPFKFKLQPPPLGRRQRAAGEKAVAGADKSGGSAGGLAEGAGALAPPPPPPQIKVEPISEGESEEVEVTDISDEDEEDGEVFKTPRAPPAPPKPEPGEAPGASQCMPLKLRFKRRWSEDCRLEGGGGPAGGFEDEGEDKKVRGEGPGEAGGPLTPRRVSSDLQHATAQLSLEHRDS
How it was run: as §1

[11] = biological target: T6, ETV3L (Homo sapiens, UniProt Q6ZN32 1-361); conditions: protein: recombinant; tags: N-terminal GST; dsDNA, one strand shown
T6 sequence: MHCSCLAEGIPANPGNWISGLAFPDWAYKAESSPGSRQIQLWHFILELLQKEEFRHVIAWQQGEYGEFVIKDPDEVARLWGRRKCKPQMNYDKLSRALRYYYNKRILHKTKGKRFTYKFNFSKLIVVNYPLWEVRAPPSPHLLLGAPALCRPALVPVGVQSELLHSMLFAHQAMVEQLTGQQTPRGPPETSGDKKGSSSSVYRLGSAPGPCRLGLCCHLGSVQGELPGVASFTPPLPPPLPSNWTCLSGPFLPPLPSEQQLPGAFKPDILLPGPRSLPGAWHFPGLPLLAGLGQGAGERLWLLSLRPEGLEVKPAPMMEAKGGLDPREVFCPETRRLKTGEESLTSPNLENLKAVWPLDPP
How it was run: as §1

[12] = biological target: T7, ETS2 (Homo sapiens, UniProt P15036 1-469); conditions: protein: recombinant; tags: N-terminal GST; dsDNA, one strand shown
T7 sequence: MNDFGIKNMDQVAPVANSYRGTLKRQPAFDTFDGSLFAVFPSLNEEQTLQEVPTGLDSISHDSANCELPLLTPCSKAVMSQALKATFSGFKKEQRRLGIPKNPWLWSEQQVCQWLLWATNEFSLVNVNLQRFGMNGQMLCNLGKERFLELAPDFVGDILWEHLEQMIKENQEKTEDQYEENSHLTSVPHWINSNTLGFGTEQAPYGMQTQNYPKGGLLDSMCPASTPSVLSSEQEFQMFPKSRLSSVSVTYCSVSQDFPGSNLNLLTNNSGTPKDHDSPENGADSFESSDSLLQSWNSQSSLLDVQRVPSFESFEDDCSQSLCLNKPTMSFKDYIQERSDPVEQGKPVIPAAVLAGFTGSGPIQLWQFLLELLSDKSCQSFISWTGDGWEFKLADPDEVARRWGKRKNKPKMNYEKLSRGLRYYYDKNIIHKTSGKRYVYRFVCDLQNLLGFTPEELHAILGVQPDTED
How it was run: as §1

[13] = biological target: T8, SPDEF (Homo sapiens, UniProt O95238 1-335); conditions: protein: recombinant; tags: N-terminal GST; dsDNA, one strand shown
T8 sequence: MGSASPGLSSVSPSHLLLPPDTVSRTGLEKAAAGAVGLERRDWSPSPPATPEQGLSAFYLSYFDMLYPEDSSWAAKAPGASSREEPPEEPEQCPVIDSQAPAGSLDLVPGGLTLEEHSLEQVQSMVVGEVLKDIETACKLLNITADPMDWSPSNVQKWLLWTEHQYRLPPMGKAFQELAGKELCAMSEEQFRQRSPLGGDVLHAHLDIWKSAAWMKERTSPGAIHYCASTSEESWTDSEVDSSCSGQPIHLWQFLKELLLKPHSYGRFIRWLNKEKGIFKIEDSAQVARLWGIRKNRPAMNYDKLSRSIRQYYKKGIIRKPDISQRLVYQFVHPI
How it was run: as §1

[14] = biological target: T9, ETV7 (Homo sapiens, UniProt Q9Y603 1-341); conditions: protein: recombinant; tags: N-terminal GST; dsDNA, one strand shown
T9 sequence: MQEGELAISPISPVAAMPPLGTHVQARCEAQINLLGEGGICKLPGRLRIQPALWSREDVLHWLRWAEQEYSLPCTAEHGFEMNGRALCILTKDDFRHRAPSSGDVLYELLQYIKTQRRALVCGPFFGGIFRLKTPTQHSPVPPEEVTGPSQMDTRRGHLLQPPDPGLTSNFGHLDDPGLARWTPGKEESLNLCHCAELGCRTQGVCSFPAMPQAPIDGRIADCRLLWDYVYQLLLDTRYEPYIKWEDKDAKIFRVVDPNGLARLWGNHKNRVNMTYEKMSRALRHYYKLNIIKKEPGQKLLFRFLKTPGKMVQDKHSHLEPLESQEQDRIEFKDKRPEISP
How it was run: as §1

[15] = biological target: T10, ELF5 (Homo sapiens, UniProt Q9UKW6-2 1-255); conditions: protein: recombinant; tags: N-terminal GST; dsDNA, one strand shown
T10 sequence: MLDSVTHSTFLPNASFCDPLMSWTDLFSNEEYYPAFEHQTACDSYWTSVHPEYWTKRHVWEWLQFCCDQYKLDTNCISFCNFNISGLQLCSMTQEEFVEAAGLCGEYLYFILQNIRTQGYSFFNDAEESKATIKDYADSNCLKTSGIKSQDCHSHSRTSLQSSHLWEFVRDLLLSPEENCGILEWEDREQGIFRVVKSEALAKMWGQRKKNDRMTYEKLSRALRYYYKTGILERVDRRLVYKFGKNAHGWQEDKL
How it was run: as §1

[16] = biological target: T11, ETV3 (Homo sapiens, UniProt P41162-2 1-143); conditions: protein: recombinant; tags: N-terminal GST; dsDNA, one strand shown
T11 sequence: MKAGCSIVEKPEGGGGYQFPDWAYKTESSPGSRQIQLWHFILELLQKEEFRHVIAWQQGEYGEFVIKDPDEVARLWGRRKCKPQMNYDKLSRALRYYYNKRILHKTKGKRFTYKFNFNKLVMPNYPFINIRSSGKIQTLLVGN
How it was run: as §1

[17] = biological target: ETV6 (Homo sapiens, UniProt P41212 1-452); conditions: protein: recombinant; tags: N-terminal GST; dsDNA, one strand shown
How it was run: as §1

Chain of ELF4 (Q99607 whole entry): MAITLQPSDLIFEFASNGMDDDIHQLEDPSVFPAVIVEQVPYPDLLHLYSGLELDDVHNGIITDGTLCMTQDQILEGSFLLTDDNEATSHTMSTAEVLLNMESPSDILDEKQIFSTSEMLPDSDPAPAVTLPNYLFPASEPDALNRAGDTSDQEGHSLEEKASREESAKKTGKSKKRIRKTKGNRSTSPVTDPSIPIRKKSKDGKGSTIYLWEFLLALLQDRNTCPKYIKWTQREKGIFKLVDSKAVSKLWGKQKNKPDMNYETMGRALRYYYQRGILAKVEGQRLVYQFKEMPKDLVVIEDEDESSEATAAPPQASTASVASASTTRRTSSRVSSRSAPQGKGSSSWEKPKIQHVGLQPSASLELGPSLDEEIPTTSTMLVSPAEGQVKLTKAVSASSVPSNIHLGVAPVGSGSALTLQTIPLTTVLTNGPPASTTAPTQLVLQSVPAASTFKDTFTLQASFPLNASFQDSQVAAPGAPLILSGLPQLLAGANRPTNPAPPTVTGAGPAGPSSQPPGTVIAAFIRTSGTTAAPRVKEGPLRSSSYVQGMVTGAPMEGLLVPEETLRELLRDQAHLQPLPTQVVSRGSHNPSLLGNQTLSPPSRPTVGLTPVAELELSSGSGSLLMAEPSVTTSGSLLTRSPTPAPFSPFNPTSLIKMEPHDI
Chain of ETV1 (P50549 whole entry): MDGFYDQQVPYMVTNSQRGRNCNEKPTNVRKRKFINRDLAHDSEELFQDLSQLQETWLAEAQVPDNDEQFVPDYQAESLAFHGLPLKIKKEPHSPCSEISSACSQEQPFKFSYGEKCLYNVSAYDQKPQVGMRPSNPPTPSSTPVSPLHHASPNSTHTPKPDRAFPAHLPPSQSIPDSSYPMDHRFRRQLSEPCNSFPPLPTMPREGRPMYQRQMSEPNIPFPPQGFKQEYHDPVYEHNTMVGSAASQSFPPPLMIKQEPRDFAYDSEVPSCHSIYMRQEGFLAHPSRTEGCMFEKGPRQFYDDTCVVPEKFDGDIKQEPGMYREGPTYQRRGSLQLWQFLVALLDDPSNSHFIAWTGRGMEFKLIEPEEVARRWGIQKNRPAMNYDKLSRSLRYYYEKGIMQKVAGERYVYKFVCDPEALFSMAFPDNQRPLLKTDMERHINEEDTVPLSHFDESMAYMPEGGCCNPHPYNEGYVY
Chain of ETV5 (P41161 whole entry): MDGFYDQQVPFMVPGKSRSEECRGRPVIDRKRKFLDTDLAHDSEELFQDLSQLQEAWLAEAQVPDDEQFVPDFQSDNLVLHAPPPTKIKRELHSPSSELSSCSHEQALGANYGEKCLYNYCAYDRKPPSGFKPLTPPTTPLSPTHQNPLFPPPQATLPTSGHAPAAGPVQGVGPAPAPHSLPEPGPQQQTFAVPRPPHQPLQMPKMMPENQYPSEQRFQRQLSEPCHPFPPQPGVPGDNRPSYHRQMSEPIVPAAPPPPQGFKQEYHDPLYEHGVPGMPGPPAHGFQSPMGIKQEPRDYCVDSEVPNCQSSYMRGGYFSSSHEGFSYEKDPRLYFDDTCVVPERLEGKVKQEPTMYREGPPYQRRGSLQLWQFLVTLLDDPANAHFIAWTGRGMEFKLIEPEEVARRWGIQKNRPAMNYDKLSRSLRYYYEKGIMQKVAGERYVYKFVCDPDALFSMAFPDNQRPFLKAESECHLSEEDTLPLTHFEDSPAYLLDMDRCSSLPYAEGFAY
Chain of HSF1 (Q00613 whole entry): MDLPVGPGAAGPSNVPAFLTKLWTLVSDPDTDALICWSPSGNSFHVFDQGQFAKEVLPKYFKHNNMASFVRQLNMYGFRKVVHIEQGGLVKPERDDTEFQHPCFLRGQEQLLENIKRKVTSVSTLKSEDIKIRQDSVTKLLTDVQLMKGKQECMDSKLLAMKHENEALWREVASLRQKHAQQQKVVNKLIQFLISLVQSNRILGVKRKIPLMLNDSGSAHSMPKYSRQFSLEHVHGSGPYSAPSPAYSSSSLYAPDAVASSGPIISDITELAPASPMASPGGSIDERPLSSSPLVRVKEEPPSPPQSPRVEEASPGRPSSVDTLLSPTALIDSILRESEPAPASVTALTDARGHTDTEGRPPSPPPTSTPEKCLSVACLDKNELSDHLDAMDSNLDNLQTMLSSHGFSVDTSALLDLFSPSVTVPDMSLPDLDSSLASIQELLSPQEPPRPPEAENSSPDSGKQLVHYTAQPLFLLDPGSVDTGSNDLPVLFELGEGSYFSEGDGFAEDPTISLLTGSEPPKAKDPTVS
Chain of ETV6 (P41212 whole entry): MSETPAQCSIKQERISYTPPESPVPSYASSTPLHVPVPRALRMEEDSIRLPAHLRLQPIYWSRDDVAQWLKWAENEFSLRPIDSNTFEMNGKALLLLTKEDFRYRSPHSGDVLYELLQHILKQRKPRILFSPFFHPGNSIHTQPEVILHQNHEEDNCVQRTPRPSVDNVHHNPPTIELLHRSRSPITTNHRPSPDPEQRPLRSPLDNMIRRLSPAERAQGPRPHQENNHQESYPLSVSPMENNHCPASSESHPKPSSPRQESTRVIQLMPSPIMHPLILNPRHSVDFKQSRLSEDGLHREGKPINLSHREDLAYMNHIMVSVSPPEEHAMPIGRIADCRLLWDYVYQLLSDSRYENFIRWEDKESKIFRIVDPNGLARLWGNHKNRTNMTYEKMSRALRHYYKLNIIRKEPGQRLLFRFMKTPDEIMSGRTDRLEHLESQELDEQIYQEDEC
Chain of CRX (O43186 whole entry): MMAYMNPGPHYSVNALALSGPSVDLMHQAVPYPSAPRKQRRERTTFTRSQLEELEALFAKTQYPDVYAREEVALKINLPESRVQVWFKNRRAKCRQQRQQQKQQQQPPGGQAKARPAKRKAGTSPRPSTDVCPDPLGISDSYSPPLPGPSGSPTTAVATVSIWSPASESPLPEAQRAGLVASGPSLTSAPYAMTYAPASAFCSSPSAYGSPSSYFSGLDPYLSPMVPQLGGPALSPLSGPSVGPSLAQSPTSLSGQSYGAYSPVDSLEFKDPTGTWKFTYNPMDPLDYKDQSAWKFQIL

## CAAATT
[1]
  binding signal: 1.14 fold enrichment (6-mer frequency, TF over GST control)
[2]
  binding signal: 1.2 fold enrichment (6-mer frequency, TF over GST control)
[3]
  binding signal: 1.17 fold enrichment (6-mer frequency, TF over GST control)
[4]
  binding signal: 1.16 fold enrichment (6-mer frequency, TF over GST control)
[5]
  binding signal: 1.07 fold enrichment (6-mer frequency, TF over GST control)
[6]
  binding signal: 1.09 fold enrichment (6-mer frequency, TF over GST control)
[7]
  binding signal: 1.17 fold enrichment (6-mer frequency, TF over GST control)
[8]
  binding signal: 1.12 fold enrichment (6-mer frequency, TF over GST control)
[9]
  binding signal: 1.18 fold enrichment (6-mer frequency, TF over GST control)
[10]
  binding signal: 1.17 fold enrichment (6-mer frequency, TF over GST control)
[11]
  binding signal: 1.18 fold enrichment (6-mer frequency, TF over GST control)
[12]
  binding signal: 1.17 fold enrichment (6-mer frequency, TF over GST control)
[13]
  binding signal: 1.12 fold enrichment (6-mer frequency, TF over GST control)
[14]
  binding signal: 1.14 fold enrichment (6-mer frequency, TF over GST control)
[15]
  binding signal: 1.1 fold enrichment (6-mer frequency, TF over GST control)
[16]
  binding signal: 1.13 fold enrichment (6-mer frequency, TF over GST control)
[17]
  binding signal: 1.1 fold enrichment (6-mer frequency, TF over GST control)
